# Source: PubChem (National Center for Advancing Translational Sciences (NCATS))
# D1 antag: antagonists of human D1 dopamine receptor; actives 3.2% (n = 360,000); P21728; activity change, negative = inhibition, % at 10 µM; HEK293 TREx D1 cells, calcium flux, dopamine EC80; hits give low values; in the data active means activity change below about -30%; further: on the % scale 0 is the no-effect control and ±100 the full control effect
# Target sequence (P21728 whole entry, looked up): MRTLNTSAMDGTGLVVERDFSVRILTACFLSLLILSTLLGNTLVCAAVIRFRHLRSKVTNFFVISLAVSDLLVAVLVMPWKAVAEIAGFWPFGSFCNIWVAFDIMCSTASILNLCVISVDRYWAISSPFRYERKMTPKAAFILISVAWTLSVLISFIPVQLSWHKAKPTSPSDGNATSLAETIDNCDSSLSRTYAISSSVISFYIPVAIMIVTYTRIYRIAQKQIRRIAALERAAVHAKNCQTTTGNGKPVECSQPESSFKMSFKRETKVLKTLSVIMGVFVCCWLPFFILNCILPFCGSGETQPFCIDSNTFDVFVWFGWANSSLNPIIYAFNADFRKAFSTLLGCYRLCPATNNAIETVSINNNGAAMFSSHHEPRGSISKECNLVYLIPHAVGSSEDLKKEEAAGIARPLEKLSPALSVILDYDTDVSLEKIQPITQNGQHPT
#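 Tetracycline-induced HEK293 Trex D1 cells, force-coupled to calcium, dye-loaded; compounds added and read 180 s, then EC80 dopamine added and calcium flux tracked kinetically another 180 s.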
# D1 ag: activates the human D1 dopamine receptor. P21728. HEK293 T-REx D1 cells, calcium flux, agonist mode. activation, % at 2 µM. actives 1% (n = 360,000); in the data active means activation above about 30%; further: 0% is about no effect
#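 Agonism was scored from calcium flux recorded over 180 s (1 read/s) after pintool compound addition, following a 10-cycle baseline. Cells were inducible force-coupled HEK293 TREx D1, plated overnight at 30 C and loaded with no-wash calcium dye.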
# D1 PAM: potentiators of human D1 dopamine receptor | P21728 | HEK293 TREx D1 cells, calcium flux, dopamine EC20 potentiation | potentiation, % at 10 µM | actives 0.036% (n = 360,000) | AID 504651; in the data active means potentiation above about 30%; further: 0% is about no effect
# D3 antag: D3 dopamine receptor (human) antagonism; D3R cells, DiscoveRx beta-arrestin luminescence, antagonist mode; hits give low values; max response, negative = inhibition, %; actives 2.5% (n = 360,000); AID 652054; in the data active means max response below about -50%; inconclusive means no clear call, values can overlap the other calls; further: on the % scale 0 is the no-effect control and ±100 the full control effect
#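 Cells expressing the human receptor were seeded at 1500 cells/well, incubated overnight at 37 degrees C in 5% CO2, then exposed to library compounds with dopamine controls for 90 minutes at 37 degrees C before luminescent detection.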
# DRD3 agonist: D3 dopamine receptor (human) agonism; max activation, %; D3R DiscoveRx beta-arrestin cells, luminescence, 90 min; AID 652048; P35462; actives 0.58% (n = 410,000); in the data active means max activation above about 30%; further: 0% is about no effect
#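 Cells at 1500/well, incubated overnight, then treated with pinned compounds (dopamine as control) for 90 min at 37 degrees C. DiscoveRx reagent added for 30 - 60 minutes at room temperature; luminescence read.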
# The depositor's hits bear a star; u = inconclusive; x = not tested or not shown; ! = not active in a repeat. Sampled rows, rich in hits. Any-hit rate of the full collection: about 6%.
SMILES,D1 antag,D1 ag,D1 PAM,D3 antag,DRD3 agonist
O=C(CN1CCN(c2ccc(O)cc2)CC1)Nc1ccc(S(=O)(=O)N2CCCC2)cc1,x,x,x,9.2,98.1*
COC(=O)c1ccc(CSc2nc3c(cnn3-c3ccc(C)cc3)c(=O)[nH]2)o1,-11.7,-2.6,-5.8,19.5,35.2*
COc1ccc(C(=O)NCC2COc3ccccc3O2)cc1S(=O)(=O)N1CCOCC1 (stereo not drawn),-34.2*,-0.1,-4.5,4.2,3.0
CC(C)C1=NN2C(=N)CC(=O)N=C2S1,-2.0,1.6,0.3,-62.8*,5.4
Cc1cc(S(=O)(=O)Nc2ccc(-c3ccc(N4CCCCC4)nn3)cc2)c(C)cc1Cl,-7.0,10.9,-2.3,x,20.7
Cc1ccc(N(CC2=NCCN2)c2cccc(O)c2)cc1,-31.6*!,0.9,-11.7,-63.0*!,-66.9
COc1ccc(S(=O)(=O)N2CCC(C(=O)NC(C)c3ccccc3)CC2)cc1 (stereo not drawn),-0.6,1.5,-0.6,x,1.6
Cc1ccccc1C(=O)NCc1nc2cccnc2n1Cc1ccccc1,5.7,-0.6,-2.6,x,1.3
CC(Oc1ccccc1)C(=O)Nc1ccc(OCc2cc(=O)n3ccsc3n2)cc1 (stereo not drawn),1.2,0.7,-4.3,x,1.0
COC(=O)[C@H]1[C@@H](C)N(Cc2ccccc2)C(=O)N[C@H]1c1ccccc1,x,x,x,-54.8*,2.9
CCSc1ncc(/C=N/Nc2ccc([N+](=O)[O-])cc2)n1C,-4.7,37.2*,-4.4,-2.1,-4.6
Cc1ccc(S(=O)(=O)N2CCCc3cc(NC(=O)c4ccc(C(C)(C)C)cc4)ccc32)cc1,-7.0,10.2,-0.2,x,6.4
Cc1c(C(=O)NCC(c2ccco2)N2CCCC2)sc2ccccc12 (stereo not drawn),x,x,x,-64.3*,-23.7
O=C(CCC(=O)N1CCOc2ccc(Cl)cc21)NCCCN1CCN(c2ccccc2F)CC1,-42.0*,8.7,-22.3,-95.5*,3.5
COc1ccc(-c2cc(-c3ccc(Cl)cc3)n[nH]2)c(O)c1,-34.0*,1.4,-6.3,10.4,-0.5
CN(c1ccc(C(=O)Nc2ccc3c(c2)OCO3)cc1)S(C)(=O)=O,2.0,2.5,-4.0,-16.8,-7.1
O=C1Nc2ccc(Cl)cc2C12Nc1ccccc1-c1nnc(SCc3ccccc3F)nc1O2 (stereo not drawn),-44.9*,3.2,-11.3,-7.9,2.6
COc1ccccc1NC(=O)c1oc2ccccc2c1NC(=O)Cc1ccccc1,14.3,1.3,-3.0,x,-0.7
CC1=C(c2ccc(C)cc2)S(=O)(=O)NC1=NCCCN1CCN(c2ccccc2F)CC1,8.1,-1.8,-1.9,x,-1.0
CCOc1ccc(-c2nonc2NC(=O)c2ccco2)cc1OCC,-15.4,1.4,4.3,16.5,-4.9
Cc1cccc(OCCCOc2cccc3cccnc23)c1C,-1.6,1.5,-9.3,-54.0*,4.9
COc1cc(OC)c(OC)cc1CNc1sc2c(c1C(=O)Nc1ccccc1OC)CCC2,-20.1,-0.5,-4.5,x,5.0
CCOC(=O)c1c(CSc2ccccc2)n(C)c2cc(Br)c(O)c(CN(C)C)c12,3.0,1.3,-2.5,-16.1,-13.0
CCc1nc2ccc(C(=O)Nc3cc(-c4ccccc4)ccc3OC)cn2c1N(C=O)CCC(C)C,x,x,x,5.9,69.0*
Cc1ccc(C)c(N2CCN(CCCNC(=O)CCC(=O)N3CCOc4ccc(Cl)cc43)CC2)c1,-2.2,17.4,-9.9,x,x
SMILES,D1 antag,D1 ag,D1 PAM,D3 antag,DRD3 agonist
Cc1cc(/C=C2/C(=N)N3C(=NC2=O)SN=C3S(C)(=O)=O)c(C)n1-c1ccccc1F,-20.9,4.1,-9.2,-19.8,-5.1
Cn1c(SCC(=O)N2CCCc3ccccc32)ncc(C(=O)Nc2ccccc2)c1=O,x,0.0,4.2,x,-11.1
COc1ccc(NC(=O)Nc2cccs2)cc1Cl,-11.5,14.3,-3.9,-62.7*,-1.1
C[C@H]1C(c2ccc(F)cc2)=NN(c2ccccc2)[C@@H]1CO,x,x,x,9.7,35.5*
CC(C)(C)c1nnc(N/N=C/c2ccccc2)n(N)c1=O,11.1,0.3,-0.3,11.3,3.2
COc1ccc2[nH]cc(C(=O)CN3CCN(C/C=C/c4ccccc4)CC3)c2c1,-2.9,85.6*,-2.5,x,x
Cn1nnnc1Sc1ncnc2scc(-c3ccc4c(=O)ccoc4c3)c12,21.6,0.6,8.1,x,x
Cn1nc(C(F)(F)F)c(-c2ccc(Br)cc2)c1NC(=O)Nc1ccc(F)cc1F,-34.1*,17.1,-9.2,9.0,3.1
